Cruzain inh Det – inhibitors of Trypanosoma cruzi cruzain with detergent; purified cruzain, Z-FR-AMC fluorescence, 0.01% Triton; Potency, µM, without a hit: max response, negative = inhibition, actives largely listed as inhibitors; P25779; actives 0.43% (n = 200,000);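 note: plate controls were neutral wells for no effect and buffer without enzyme for full effect; nearly all actives have a fitted effect of over 40% in size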
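Sodium acetate buffer (100 mM, pH 5.5) containing 5 mM DTT and 0.01% Triton X-100 hosted 1.5 nM cruzain and test compound for 15 min at room temperature. Cleavage of 2 uM Z-FR-AMC was then tracked by fluorescence.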
Cruzain noTriton – inhibitors of Trypanosoma cruzi cruzain without detergent; P25779; purified cruzain, Z-FR-AMC fluorescence, no detergent; Potency, µM, inactives show max response, negative = inhibition, actives largely listed as inhibitors; actives 2.3% (n = 200,000);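 note: plate controls were enzyme without inhibitor for no effect and buffer without enzyme for full effect; nearly all actives have a fitted effect of over 40% in size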
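Purified cruzain at 1.5 nM, pre-incubated 15 min with compound at room temperature in 100 mM sodium acetate pH 5.5, 5 mM DTT, 0.00005% Triton X-100. Reaction started with 2 uM Z-FR-AMC; AMC fluorescence increase over 60 s gives rate.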
Papain inh – counter-screen for cruzain inhibitors: papain inhibition; shares compounds with Cruzain inh Det; purified papain, Z-FR-AMC fluorescence cleavage; Potency, µM, for inactives: max response, negative = inhibition, actives largely listed as inhibitors; actives 41% (n = 410);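 note: 0% = no-compound wells and -100% = no-enzyme wells; nearly all actives have a fitted effect of over 35% in size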
Target sequence (P00784 whole entry, looked up): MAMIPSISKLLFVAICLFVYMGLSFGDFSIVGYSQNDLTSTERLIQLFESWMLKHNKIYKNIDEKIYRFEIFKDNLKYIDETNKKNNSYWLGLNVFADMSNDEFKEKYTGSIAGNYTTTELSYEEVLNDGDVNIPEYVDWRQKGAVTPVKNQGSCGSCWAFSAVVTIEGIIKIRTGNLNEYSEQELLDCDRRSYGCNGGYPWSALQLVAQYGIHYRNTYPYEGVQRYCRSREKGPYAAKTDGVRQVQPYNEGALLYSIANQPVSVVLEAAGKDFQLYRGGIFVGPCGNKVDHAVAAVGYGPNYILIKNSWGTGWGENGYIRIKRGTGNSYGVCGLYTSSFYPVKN
An asterisk follows results filed as active; ? = inconclusive; / = not tested or not shown. A selection: hits, their analogues and other compounds. The true share with any hit is near 2.4%. Calls come from the whole dose curve; as a rule, active = well fitted curve in the direction sought with a large enough effect; inconclusive = small, poorly fitted or top-dose-only effect, or another doubt; inactive = no such curve, though single readings can be large; an effect the other way counts as inactive or inconclusive. Potency is the fitted concentration of half-maximal effect.

SMILES | Cruzain inh Det | Cruzain noTriton | Papain inh
Cc1cc(O)c(C(c2cccc(Cl)c2)N2CCN(c3ccccc3)CC2)c(=O)n1Cc1ccco1 (stereo not given) | 2% | ? | /
CCOC(=O)c1c(S(=O)(=O)N2CCC(C(=O)N3CCN(c4cc(C)ccc4C)CC3)CC2)c(C)n(C)c1C | 1% | 14% | /
CCOC(=O)N1CCN(Cc2ccccn2)CC1 | -1% | -4% | /
O=C(COc1ccc(Cl)cc1Cl)Nc1ccc(C(=O)OC2CCCCC2)cc1 | -3% | -12% | /
O=C(Nc1ccc2[nH]c3c(c2c1)CCCC3)c1ccco1 | -10% | -17% | /
COc1ccc(CCNC(=O)CCn2c(=O)c3cccn3c3ccc(F)cc32)cc1OC | -2% | 11% | /
COc1ccc(CN=CC2=C(O)CNC2=O)cc1 | 8% | -2% | /
CC(=O)c1ccc(N2CCN(C(=O)c3cc(S(=O)(=O)N4CCCCCC4)cn3C)CC2)cc1 | -9% | ? | /
CCN1CCCC1CNc1ncnc2c1[nH]c1ccc(Cl)cc12 (stereo not given) | 25µM* | 16µM* | -3%
NS(=O)(=O)c1ccc(N/C=C\C(=O)c2ccc3ccccc3c2)cc1 | 8.9µM* | 6.3µM* | 6%
Cc1c(C(=O)NCc2ccccc2Cl)sc2ncnc(N(C)C3CCCCC3)c12 | -2% | -1% | /
CC(C)C(C)C | -4% | -7% | /
COc1ccc2c(c1)O[C@@H](c1ccc3c(c1)OCO3)[C@H](O)C2=O | 1% | -13% | /
COc1ccc(CN2CCN(CC(O)Cn3c4ccccc4c4ccccc43)CC2)cc1 (stereo not given) | 0% | 10% | /
CCc1nnc(NC(=O)c2ccc(S(=O)(=O)N3CCCCC3C)cc2)s1 (stereo not given) | 3% | -5% | /
Cc1cc(=O)oc2cc(OCC(=O)NCc3ccccn3)ccc12 | -7% | 2% | /
Cc1cccc(C)c1OCC(=O)Nc1cccc(-c2nnc(-c3ccccc3)o2)c1 | 4% | ? | /
CN(C)c1ccc(-c2nn3c(-c4cc(-c5ccccc5)n[nH]4)nnc3s2)cc1 | / | / | -26%
CCOc1ccc(CCNC(=O)CCCc2nnc3n(CC)c(=O)c4sccc4n23)cc1 | -1% | 5% | /
O=C(COc1ccccc1)NC1CCCCC1 | -2% | 2% | /
O=C(NCCc1nc2ccccc2n1CCOc1cccc2ccccc12)C1CCCCC1 | / | / | 3%
O=C(Nc1ccccc1N1CCN(c2ccc(F)cc2)CC1)c1ccccc1 | 1% | ? | /
COc1ccc2c(c1OC)C(Cc1ccccc1)N1CCc3cc4c(cc3C1=C2)OCO4 (stereo not given) | -1% | 12% | /
Cc1oc(-c2cccc(Cl)c2)nc1CSCC(=O)NCc1ccccc1Cl | -8% | 9% | /
CCc1ccc2oc(C(=O)Nc3c(C)n(C)n(-c4ccccc4)c3=O)cc(=O)c2c1 | -4% | -7% | /
SMILES | Cruzain inh Det | Cruzain noTriton | Papain inh
N#Cc1nc(-c2cccs2)oc1N1CCOCC1 | 25µM* | ? | 16µM*
CCOc1ccc(C(=O)NC(=S)Nc2ccc(NC(=O)CC)cc2)cc1[N+](=O)[O-] | -6% | ? | /
CC(=O)N1CCCC1c1nc2ccccc2n1Cc1ccccc1Cl (stereo not given) | -6% | 5% | /
COc1cc(OC)cc(-c2nc(-c3ccccc3OC)no2)c1 | -1% | ? | /
COc1ccccc1OCCn1c(CCNC(=O)C2CCCCC2)nc2ccccc21 | / | / | 2%
N[C@H](Cc1ccc2oc3cc(=O)c4ccccc4c-3nc2c1)C(=O)O | -4% | -3% | /
C=CCOC(=O)NC(CC(=Nc1ccc(OC)cc1)C(=O)OC)c1ccccc1 (stereo not given) | -1% | -9% | /
Cc1cc(C)c(NC(=O)C(C)n2nnc3sc(-c4ccccc4)cc3c2=O)c(C)c1 (stereo not given) | 4% | ? | /
CC(=O)c1ccc(NC(=O)Cn2ncc3c4ccccc4n(Cc4ccccc4)c3c2=O)cc1 | -5% | ? | /
CC(CC(=O)NCc1ccc(Cl)cc1)CC1=NS(=O)(=O)c2ccccc2N1 (stereo not given) | 1% | -2% | /
CCn1nc(-c2ccc(C)cc2)nc2c(=O)n(C)c(=O)nc1-2 | / | / | -3%
COc1ccc(CNC(=O)C2CCN(S(=O)(=O)c3ccc4c(ccn4C)c3)CC2)cc1 | -3% | ? | /
CCOC(=O)c1sc(NC(=O)CSc2nncs2)c(C(=O)OCC)c1C | -9% | ? | /
CCN(C(=O)C1CCN(S(=O)(=O)c2c(C)noc2/C=C/c2ccc(C)cc2)CC1)c1cccc(C)c1 | 0% | -8% | /
CCCCSc1nc2c(cnn2-c2ccc(F)cc2)c(=O)[nH]1 | -3% | -5% | /
CCCCN(C)CC(O)Cn1cc(/C=C/C(=O)c2ccc(OCC)cc2)c2ccccc21 (stereo not given) | -12% | -7% | /
Cc1ccc(-n2nc3c(c2NC(=O)c2ccc4c(c2)OCO4)CS(=O)C3)cc1 (stereo not given) | -3% | -5% | /
N#Cc1nc(N)nc(N2CCCCC2)n1 | / | / | 5µM*
CC(C)(C)c1cc[n+](/C(C(=S)NC2CC2)=C(/[O-])c2ccc(Cl)s2)cc1 | -10% | -5% | /

High-throughput results: PubChem, National Center for Advancing Translational Sciences (NCATS)
